# From PubChem
# Hits are enriched below; roughly 3.3% of the tested compounds scored in any of these assays.
# AmpC no deterg – blocks E. coli AmpC beta-lactamase in detergent-free assay; AmpC nitrocefin hydrolysis, absorbance 480 nm, 0.0001% Triton; Potency, µM (top dose mostly 57.1 µM), hits mostly inhibitors; AID 485341; 0.52% of 330,000 active; further: nearly all actives have a fitted effect of over 20% in size
# Target sequence (P00811 whole entry, looked up): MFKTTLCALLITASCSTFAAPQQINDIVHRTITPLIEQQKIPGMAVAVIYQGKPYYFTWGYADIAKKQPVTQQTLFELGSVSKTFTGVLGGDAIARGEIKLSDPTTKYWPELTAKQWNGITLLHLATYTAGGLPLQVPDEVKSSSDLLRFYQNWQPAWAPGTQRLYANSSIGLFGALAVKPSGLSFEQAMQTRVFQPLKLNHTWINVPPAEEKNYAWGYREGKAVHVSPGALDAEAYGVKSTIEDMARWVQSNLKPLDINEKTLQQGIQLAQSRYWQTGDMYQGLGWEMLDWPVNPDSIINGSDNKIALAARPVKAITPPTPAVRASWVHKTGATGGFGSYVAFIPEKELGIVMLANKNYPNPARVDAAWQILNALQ
#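 AmpC (5.3 nM in the dispensed reagent) in 20 mM phosphate pH 7.0 with 0.01% (detergent screen) or 0.0001% Triton X-100 was preincubated with compounds for 15 min at room temperature. Nitrocefin was then added from an 800 uM solution, and hydrolysis was followed at 480 nm.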
# Sm TGR inh – blocks Schistosoma mansoni thioredoxin glutathione reductase | Q962Y6 | purified TGR, DTNB reduction, TNB absorbance 405 nm | Potency, µM (series often up to 114 µM), most hits filed as inhibitors | 3% of 360,000 active | AID 485364; further: nearly all actives have a fitted effect of over 60% in size
#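 Kinetic colorimetric format: TGR-catalysed, NADPH-driven DTNB reduction monitored via TNB absorbance. Enzyme dispensed at 20 nM; compound exposure 15 min at room temperature before reaction start.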
# AmpC detergent – blocks E. coli AmpC beta-lactamase in detergent assay; AID 485294; Potency, µM (titrated, usually from 114 µM), actives largely listed as inhibitors; 0.041% of 370,000 active; P00811; AmpC hydrolysis of nitrocefin, absorbance 480 nm, 0.01% Triton; further: nearly all actives have a fitted effect of over 25% in size
#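 20 mM phosphate pH 7.0 + 0.01% (detergent screen) or 0.0001% Triton X-100; 5.3 nM AmpC reagent; cpd preinc 15 min RT; nitrocefin (800 uM stock) to start; A480 q20 s × 4 min; Activity was normalised to no-enzyme and no-compound control wells.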
# Hits are given with their value; – = inactive; ? = inconclusive; · = no result shown. The call rests on the fitted dose curve; in most records, active means well fitted curve in the direction sought with a large enough effect; inconclusive means small, poorly fitted or top-dose-only effect, or another doubt; inactive means no such curve, though single readings can be large; an effect the other way counts as inactive or inconclusive.
SMILES,AmpC no deterg,Sm TGR inh,AmpC detergent
Cc1c(NC(=O)Nc2ccc3c(c2)OCO3)cccc1[N+](=O)[O-],–,–,–
O=C(/C=C/c1ccco1)NC(=S)Nc1ccc(N2CCOCC2)c(Cl)c1,–,40µM,?
Oc1ccc(NCc2ccccc2OCc2ccccc2)cc1,–,14µM,–
CCc1c(C)c(C#N)c2nc3ccccc3n2c1NCc1ccccn1,–,·,–
OCC[C@H]1C[C@@H](O)[C@H](O)[C@]2(OCc3ccccc32)O1,–,–,–
CCCCC1=CC2=CC(=O)C(C)(OC(=O)CC)C(=O)C2=CN1CCc1c[nH]c2ccccc12 (configuration not stated),–,45µM,–
C=C(C)c1cccc(C(C)(C)NC(=O)N2CCN(CC(N)=O)CC2)c1,–,45µM,–
O=C1c2ccccc2C(=O)N1OS(=O)(=O)c1ccccc1,–,1.3µM,45µM
CCN1C(=O)c2cccc3cccc1c23,–,11µM,–
O=[N+]([O-])c1ccc(CN2CCN(c3ccccc3Cl)CC2)o1,–,–,?
COc1ccc(C2C(C(N)=O)=C(C)Nc3nc(CCCO)nn32)cc1 (configuration not stated),–,–,–
CCOC(=O)c1c(C)[nH]c(=S)c(C#N)c1-c1ccc(OC)cc1,–,–,?
Cc1nc2ccc(N=NN(C)C)cc2[nH]1,–,20µM,–
CC(Oc1ccccc1F)c1nnc(SCC(=O)Nc2ccc(N3CCOCC3)cc2)o1 (configuration not stated),–,–,–
COC(=O)c1sc(N)c(C(=O)OC)c1COC(=O)C1CC(=O)N(Cc2ccco2)C1 (configuration not stated),–,?,–
O=C(/C=C/c1ccco1)OCC(=O)c1ccc(OC(F)F)cc1,–,22µM,–
O=C(NCCN1CCC(Cc2ccccc2)CC1)C1CCN(S(=O)(=O)N2CCC3(CC2)OCCO3)CC1,–,–,–
COc1cc(C=C2C(=O)OC(c3ccccc3)OC2=O)cc(Br)c1O (configuration not stated),–,–,–
CCN(C(=O)CN1CCN(S(=O)(=O)c2ccccc2C(F)(F)F)CC1)c1c(N)n(Cc2ccccc2)c(=O)[nH]c1=O,–,–,–
CC(C)=CC(=O)OCC(=O)Nc1nc(C)c(Cl)cc1Cl,–,–,?
CCCn1c(SCC(=O)Nc2nnc(C)s2)nnc1C1CC1,–,–,–
NC(=O)c1nsc(C(=O)N(Cc2cccnc2)C(C(=O)NCc2ccc(F)cc2)c2ccc(O)cc2)c1N (configuration not stated),–,–,–
Cc1cc(C)cc(Nc2ncc3c(n2)CC(c2ccco2)CC3=O)c1 (configuration not stated),–,50µM,–
COc1ccc(C2C=C(c3cccs3)Nc3nc(CCCO)nn32)cc1 (configuration not stated),–,40µM,–
COC(=O)C1=C(C)N(CCc2ccc(OC)c(OC)c2)C(=O)/C1=C\c1ccc(O)cc1,–,28.2µM,–
SMILES,AmpC no deterg,Sm TGR inh,AmpC detergent
Cc1ccc(/C=C/C(=O)c2ccccc2O)cc1,–,–,–
O=C1C(Cl)=C(N2CCOCC2)C(=O)N1c1cccc(Cl)c1,–,?,–
Cc1ccc(-n2c(O)c(/C=N/NC(=O)c3ccncc3)c(=O)[nH]c2=O)cc1,–,?,–
Cc1cccn2c(=O)c(C=O)c(Sc3ncccn3)nc12,–,22.4µM,–
CC(C)Cn1c(CN2CCN(c3cccc(Cl)c3)CC2)nc2c1c(=O)[nH]c(=O)n2C,·,–,–
CC(=O)n1cc(N(C(=O)CCl)c2ccc([N+](=O)[O-])cc2)c2ccccc21,–,0.71µM,–
Cc1ccc(S(=O)(=O)NCC(=O)N(CCc2ccccc2)CC(=O)NCc2ccco2)cc1,–,35.5µM,–
COCCCn1c2nc3ccccc3nc2c2c(=O)n(-c3ccccc3OC)cnc21,–,–,–
CCOC(=O)c1c(NC(=O)COC(=O)CNC(=O)c2ccco2)sc(C(C)=O)c1C,–,–,–
Cc1ccccc1-c1nnc(CN2CCN(c3ccccn3)CC2)o1,·,–,–
CCc1ccc(NC(=O)C(=O)c2ccccc2NC(C)=O)cc1,–,–,–
O=C(CCC(=O)c1cccs1)NNC(=O)c1ccc(Cl)cc1,–,–,–
Cc1ccc(NC(=O)CCc2nc3sc4c(c3c(=O)[nH]2)CCCC4)c(Br)c1,–,–,–
CCCn1c(SCC(=O)NC(=O)NCc2ccccc2)n[nH]c1=O,–,·,·
Cc1ccsc1-c1nc(CN2CCCC2c2ccc(F)cc2)c(C)o1 (configuration not stated),–,?,–
CCCC1=C/C(=C/c2ccc(-c3ccccc3OC)o2)C(=O)O1,32µM,22µM,?
CC(C)CCNC(=O)c1ccc(-n2cnc3cccnc32)cc1,–,–,–
Cc1cccn2c(=O)c(C=O)c(N3CCN(c4ccc(F)cc4)CC3)nc12,–,–,–
c1ccc(-n2ncc3c(NCCN4CCCCC4)ncnc32)cc1,–,50.1µM,?
O=C(CN(CCc1ccccc1)C(=O)CNS(=O)(=O)c1ccccc1)NCc1ccco1,–,–,?
C=CCOc1ccccc1CN(C(=O)CCl)c1ccc2c(c1)OCO2,–,8.9µM,?
C=C(C)c1cccc(C(C)(C)NC(=O)N2CCN(CC)CC2)c1,–,–,–
Cn1cnnc1SC1c2cccc3cccc(c23)C1NS(=O)(=O)c1ccccc1 (configuration not stated),–,–,–
C=CCN1C(=O)/C(=C\c2ccc(N3CCOCC3)o2)C(=O)NC1=S,–,50µM,?
CC1CN(C(=O)/C=C/c2ccccc2[N+](=O)[O-])CC(C)O1 (configuration not stated),–,·,–
SMILES,AmpC no deterg,Sm TGR inh,AmpC detergent
O=C(O)/C=C/C(=O)Nc1ccccc1-c1ccccc1NC(=O)/C=C/C(=O)O,–,8.91µM,–
Cc1nc2ccc(NC(=O)c3cc([N+](=O)[O-])cc([N+](=O)[O-])c3Cl)cc2s1,–,0.501µM,–
CCn1c(=S)sc2c(=O)n(CC(=O)Nc3ccccc3)c(C)nc21,–,–,?
Cc1ccc(C)c(NC(=O)Nc2ccc3c(c2)OCO3)c1,–,–,–
Cc1ccc(N=c2c([N+](=O)[O-])nn(-c3ccc4c(c3)OCCO4)n2O)cc1F,?,–,–
CCc1ccc(C(=O)c2cn(CC(=O)Nc3ccc4c(c3)OCCO4)c3ccc(C)cc3c2=O)cc1,·,–,–
C=C1CCN(Cc2ccccc2)S(=O)(=O)c2ccccc21,–,–,–
O=C(c1ccccc1)C1C(c2ccccc2)C1[N+](=O)[O-] (configuration not stated),–,–,–
CCCS(=O)(=O)c1nc(S(=O)(=O)c2ccc(C)cc2)c(N2CCC3(CC2)OCCO3)s1,–,–,–
Cc1ccccc1C(=O)N1CCC(C(=O)NN2C(=O)NC3(CCCCC3)C2=O)CC1,–,–,–
CC(C)(Oc1ccc(Cl)cc1)C(=O)NCc1ccncc1,–,–,–
CCOc1ccc(-n2ccnc2SCC(=O)Nc2ccc(OC)cc2OC)cc1,·,–,–
Cc1cc(O)c(Sc2ncn[nH]2)cc1NS(=O)(=O)c1ccc(Cl)cc1,–,–,–
